{"source": "PubChem BioAssay (NCI)", "note": "Compounds without any hit were thinned out: in the full panel of roughly 83,000, 20% have a hit.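 Negative percent growth values reflect cell death: -40 means 40% of the cells present at the start died, and -100 means all died.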 Active and inactive are the calls of the source. The calls were made as follows: active = growth percent below 10; inactive = the rest."}
{"tested_on": "SF-539 CNS", "assay": "NCI-60 one-dose screen, 48 h (100 = growth as untreated, 0 = no growth, -100 = all killed)", "conditions": "10 µM unless noted"}
{"smiles": "COCc1c(-c2ccc(NC(=O)Nc3cc(C(F)(F)F)ccc3F)c(F)c2)c2c(N)ncnn2c1CN1CCOCC1", "growth": "-71.5% (active)"}
{"smiles": "COC(=O)[C@@H](NC(=O)[C@@H](OC)[C@@H]1Cc2cc3cc(OC4CC(OC5CC(O)C(O)C(C)O5)C(O)C(C)O4)c(C)c(O)c3c(O)c2C(=O)[C@H]1OC1CC(OC2CC(OC3CC(C)(O)C(O)C(C)O3)C(O)C(C)O2)C(O)C(C)O1)C(C)C", "note": "(some centres not stated)", "growth": "-22.4% (active)"}
{"smiles": "Cc1ccc(Nc2nccc(N(C)c3ccc4c(C)n(C)nc4c3)n2)cc1S(N)(=O)=O", "growth": "-45.2% (active)"}
{"smiles": "CCN(CCO)CCCOc1ccc2c(Nc3cc(CC(=O)Nc4cccc(F)c4)[nH]n3)ncnc2c1", "growth": "25.8% (inactive)"}
{"smiles": "COc1ccc(Cc2cc(-c3ccccc3C)n[nH]c2=O)cc1", "growth": "97.8% (inactive)"}
{"smiles": "Clc1ccc(C(Cn2ccnc2)OCc2ccsc2Cl)c(Cl)c1", "note": "(configuration not stated)", "growth": "72.5% (inactive)"}
{"smiles": "COc1ccc(/C(C)=C(\\c2ccc(Cl)cc2)c2ccc(OCCN3CCCCCC3)cc2)cc1", "growth": "56.8% (inactive)"}
{"smiles": "CCCCCc1ccc(C)cc1OC(=O)CCl", "growth": "112% (inactive)"}
{"smiles": "COc1ccc(-c2ccc3ncc4c(c3c2)n(-c2ccc(N3CCNCC3)c(C(F)(F)F)c2)c(=O)n4C)cn1", "growth": "-84.7% (active)"}
{"smiles": "COc1cc(OC)c(/C=C/S(=O)(=O)Cc2ccc(OC)c(NCC(=O)O)c2)c(OC)c1", "growth": "-17.1% (active)"}
{"smiles": "COC1CCC(N2C(=O)CNc3ncc(-c4ccc(C(C)(C)O)nc4)nc32)CC1", "note": "(configuration not stated)", "growth": "-21.9% (active)"}
{"smiles": "C[C@@H](Oc1cc(-n2cnc3ccc(CN4CCN(C)CC4)cc32)sc1C(N)=O)c1ccccc1C(F)(F)F", "growth": "-22.1% (active)"}
